Active and inactive are the calls of the source. Calls come from the whole dose curve; as a rule, active = well fitted cell-killing curve with a large enough effect in the repeat runs; inconclusive = weak or mixed curves, or effect the other way; inactive = flat fitted curve, though single readings scatter.
test: qHTS assay to identify small molecule HDAC inhibitors - cell viability counter screen (AID 1259365); conditions: HCT-116 viability, CellTiter-Glo ATP luminescence, 2 h; series mostly up to 92.4 µM; note: nearly all actives have a fitted effect of over 50% in size
Text: U.S. Tox21 Program National Center for Advancing Translational Sciences [NCATS] NIH Chemical Genomics Center [NCGC] U.S. Environmental Protection Agency [EPA] National Institutes of Environmental Health Sciences [NIEHS] National Toxicology Program [NTP] U.S. Food and Drug Administration [FDA] Tox21 Assay Overview: Histone deacetylases (HDACs) are a group of epigenetic enzymes that regulate gene expression by histone deacetylation. HDACs are capable of introducing epigenetic modifications and such aberrations contribute to the onset and progression of several human diseases, thus making HDACs a popular therapeutic target. For identifying endogenous class I/II HDAC inhibitors a homogenous, luminogenic HDAC I/II cell based assay was used to measure the relative activity of class I and II HDACs from cells. Wild type HCT-116 cells were used to screen Tox21 compound libraries for identifying class I/II HDAC inhibitors.
Tox21 Assay Protocol Summary: HCT-116 cells were dispensed at 1,500 per well in 5uL of culture medium into white solid bottom 1536-well plates (Greiner Bio-One, Monroe, NC) using a Multidrop Combi (Thermo Scientific, Waltham, MA) dispenser. The assay plates were incubated at 37 C and 5% CO2 for an overnight, and then 23nL of compounds dissolved in DMSO and positive control were transferred using a Pintool station (Wako, San Diego, CA). The assay plates were incubated at 37C and 5% CO2 for 2hr. After compound treatment, 4uL of CellTiter-Glo reagent (Promega Corporation, Madison, WI) was added to each well of the assay plates using Flying Reagent Dispenser (FRD, Aurora Discovery, San Diego, CA) and incubated the assay plates at room temperature for 30min. The luminescence signal was quantified using a ViewLux plate reader (Perkin Elmer, Shelton, CT).
% is set by controls: 0 for no effect and ±100 for the full control effect.

SMILES	outcome	activity change, negative = cytotoxicity
CCCCOCC(C)O (stereo not given)	inactive	
CC1(C)Cc2cccc(N)c2O1	inactive	
Nc1nc(-c2ccccc2)c(Br)c(=O)[nH]1	inactive	
CO/N=C(/C(=O)N[C@@H]1C(=O)N2C(C(=O)[O-])=C(C[n+]3ccn4ncccc43)CS[C@H]12)c1nsc(N)n1	inactive	
Cc1cc(C)c(C(=O)O)c(C)c1	inactive	
Cc1ccc(C)c([N+](=O)[O-])c1	inactive	
N#CCC(=O)NN	inactive	
O=Cc1cc2ccccc2o1	inactive	
N[C@@H](Cc1ccc(O)cc1)C(=O)O		0.0609% [at 8.39 µM] (inactive)
CO[Si](CCCn1c(=O)n(CCC[Si](OC)(OC)OC)c(=O)n(CCC[Si](OC)(OC)OC)c1=O)(OC)OC	inactive	
CC(C)NCC(O)c1ccc2ccccc2c1 (stereo not given)	inactive	
CC1OCCC1=O (stereo not given)	inactive	
CO[C@@]1(NC(=O)Cc2cccs2)C(=O)N2C(C(=O)O)=C(COC(N)=O)CS[C@@H]21	inactive	
O/N=C/C=N/O	inactive	
O=C(CCCCC(=O)Nc1c(I)cc(I)c(C(=O)O)c1I)Nc1c(I)cc(I)c(C(=O)O)c1I	inactive	
CC(C)OC(=O)CCC(=O)OC(C)C	inactive	
Cc1cccc(Cl)c1	inactive	
COC(=O)CCCCC(=O)O	inactive	
C/C=C(\C)C(=O)OCCc1ccccc1	inactive	
C/C(=C1\CCOC(=O)S1)N(C=O)Cc1cnc(C)nc1N	inactive	

SMILES	outcome	activity change, negative = cytotoxicity
CC1(C)[C@H]2CC[C@](C)(C2)[C@H]1O	inactive	
CC(C)=CCC[C@@](C)(O)[C@H]1CC=C(C)CC1	inactive	
N#Cc1ccccc1O	inactive	
C=C(C)[C@@H]1CC=C(C)CC1	inactive	
CCCC(CC)c1ccccc1 (stereo not given)	inactive	
CN1CCOC(c2ccccc2)c2ccccc2C1 (stereo not given)	inactive	
C[C@@H](O)C(=O)O	inactive	
CC(C)OC(=O)OCOP(=O)(CO[C@H](C)Cn1cnc2c(N)ncnc21)OCOC(=O)OC(C)C	inactive	
CC(=O)OC1CCCCC1C(C)(C)C (stereo not given)	inactive	
C/C(CC(C)C)=N\O	inactive	
COC(=O)CCCCC(CCSS/C(CCO)=C(\C)N(C=O)Cc1cnc(C)nc1N)SC(C)=O (stereo not given)	inactive	
CC(=O)Nc1ccc(OC(=O)c2ccccc2OC(C)=O)cc1	inactive	
CCCCCCC1(C)CCC(=O)O1 (stereo not given)	inactive	
O=C(CN1CCNCC1)NC1CCCCC1	inactive	
ONc1ccccc1	inactive	
N[C@@H](CSCCCO)C(=O)O		-0.57% [at 19 µM] (inactive)
CCOc1cccc(N)c1	inactive	
C/C=C(\C)C(C)=O	inactive	
CN(C)C(C)(C)CO	inactive	
CCCC(=O)OC/C=C(\C)CCC=C(C)C	inactive	

From PubChem BioAssay (Tox21)
